Hits are enriched below; roughly 4.4% of the tested compounds scored in any of these assays.
HUVEC tox IL1B – cytotoxicity in IL-1B stimulated HUVEC, primary screen, cytotoxicity control for IL-1B NFkB translocation project, imaging, Hoechst nuclear count, IL-1B stimulus | 0.41% of 94,000 active | AID 845, 2007 | HUVEC cell count loss | cell count reduction, % at 2 µM;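 active = cell count reduction more than 3 SD above the screen-wide mean, cut at about 70% in these data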
NFkB transloc inh – inhibitors of IL-1B driven NFkB p65 nuclear import, primary screen, imaging, HUVEC, IL-1B stimulus, high-content imaging | inhibition, % at 2 µM | AID 796, 2007 | 0.43% of 94,000 active | HUVEC IL-1B NFkB p65 nuclear translocation imaging;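 active = inhibition above about 30% together with a positive call from visual inspection of the well image, limit read from the data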;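 note: nuclear over cytoplasmic p65 intensity ratio measured by imaging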
IL1B NFkB pot – enhancers of NFkB p65 translocation in HUVEC – imaging, IL-1B stimulus, high-content imaging, primary screen | HUVEC IL-1B NFkB p65 nuclear translocation imaging | activation, % at 2 µM | 0.3% of 94,000 active;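 active = activation above 40%, about the mean plus 3 SD, also judged a hit on visual image review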;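 note: percent activation is computed from the nuclear over cytoplasmic p65 intensity ratio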
Cav3 T inh – Cav3.2 calcium influx blockers – cell-based, Fluo-4 calcium fluorescence, FDSS, MLSMR library, primary screen. Voltage-dependent T-type calcium channel subunit alpha-1H (Homo sapiens), O95180. Cav3.2-expressing cells; active compounds read low. B-score at 10 µM. 4% of 100,000 active;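 active = single-dose well whose peak fluorescence ratio is a statistical outlier from its plate by either plate-standardised score or position-corrected B-score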
A number is an active result.

How did CCOC(=O)N1CCN(C(=O)Cn2ncc3c2-c2ccccc2OC3)CC1 do in these assays?
HUVEC tox IL1B: inactive; NFkB transloc inh: inactive; IL1B NFkB pot: inactive; Cav3 T inh: inactive

What do the screens show for `COc1cccc(NC(=O)c2nnn(CCc3ccccc3)c2N)c1`?
HUVEC tox IL1B: inactive; NFkB transloc inh: inactive; IL1B NFkB pot: inactive; Cav3 T inh: -2.6

What do the screens show for `CCCNC(=O)c1c(N)n(-c2ccc3c(c2)OCO3)c2nc3ccccc3nc12`?
HUVEC tox IL1B: inactive; NFkB transloc inh: inactive; IL1B NFkB pot: inactive; Cav3 T inh: inactive

Results for COCCn1c(C)cc(C2=NNC(=Nc3ccccc3F)SC2)c1C ?
HUVEC tox IL1B: inactive; NFkB transloc inh: inactive; IL1B NFkB pot: inactive; Cav3 T inh: -4.4

How did CCCN1CCC(=O)N([C@H](CSc2ccc(Br)cc2)c2ccccc2)CC1 do in these assays?
Cav3 T inh: inactive

How did COc1cc(NC(=O)Nc2cccc(C(C)=O)c2)cc(OC)c1OC do in these assays?
HUVEC tox IL1B: 72; NFkB transloc inh: inactive; IL1B NFkB pot: inactive; Cav3 T inh: inactive

What do the screens show for `COc1ccc(C(=O)Nc2nc(-c3cccs3)cs2)cc1`?
HUVEC tox IL1B: inactive; NFkB transloc inh: inactive; IL1B NFkB pot: inactive; Cav3 T inh: -8.9

Results for CCc1cccc(C)c1NC(=S)NCCc1c(C)[nH]c2ccc(C)cc12 ?
Cav3 T inh: -3.4

How did C=CCn1c(SCC(=O)Nc2cccc3ccccc23)nnc1-c1cnccn1 do in these assays?
HUVEC tox IL1B: inactive; NFkB transloc inh: inactive; IL1B NFkB pot: inactive; Cav3 T inh: inactive

How did O=C(NC(Cc1ccccc1)C(=O)O)c1ccc(S(=O)(=O)N2CCCCC2)cc1 (stereo not drawn) do in these assays?
HUVEC tox IL1B: inactive; NFkB transloc inh: inactive; IL1B NFkB pot: inactive; Cav3 T inh: inactive

How did COc1ccc(S(=O)(=O)Nc2ccc(S(=O)(=O)N3CCCCC3)cc2)cc1 do in these assays?
HUVEC tox IL1B: inactive; NFkB transloc inh: inactive; IL1B NFkB pot: inactive; Cav3 T inh: -6.6

Results for Cn1c(=O)c2c(SCc3ccccn3)nc(CC(C)(C)C)nc2n(C)c1=O ?
HUVEC tox IL1B: inactive; NFkB transloc inh: inactive; IL1B NFkB pot: inactive; Cav3 T inh: -5.88

How did O=C(CSc1ccc2ccccc2n1)N1CCC(c2noc3ccc(F)cc23)CC1 do in these assays?
HUVEC tox IL1B: inactive; NFkB transloc inh: inactive; IL1B NFkB pot: inactive; Cav3 T inh: -6.5

How did COC(=O)CN1C(=O)CSc2ncccc21 do in these assays?
HUVEC tox IL1B: inactive; NFkB transloc inh: inactive; IL1B NFkB pot: 52.0; Cav3 T inh: inactive

Results for Cc1cccc(-c2noc(CN(C(=O)C34CC5CC(CC(C5)C3)C4)C(C)C)n2)c1 ?
HUVEC tox IL1B: inactive; NFkB transloc inh: inactive; IL1B NFkB pot: inactive; Cav3 T inh: inactive

How did CCN(CC)C(=O)C1CC(c2ccc(OC)cc2)=NO1 (stereo not drawn) do in these assays?
HUVEC tox IL1B: inactive; NFkB transloc inh: inactive; IL1B NFkB pot: inactive; Cav3 T inh: -4.3

How did O=C(Nc1nc(-c2cccs2)cs1)c1cccc(S(=O)(=O)N2CCCCC2)c1 do in these assays?
HUVEC tox IL1B: inactive; NFkB transloc inh: inactive; IL1B NFkB pot: inactive; Cav3 T inh: -9.2

Results for CN1CCN(S(=O)(=O)c2ccc(Cc3ccc(S(=O)(=O)N4CCN(C)CC4)cc3)cc2)CC1 ?
HUVEC tox IL1B: inactive; NFkB transloc inh: inactive; IL1B NFkB pot: inactive; Cav3 T inh: inactive

How did O=C(CCN1CCc2ccccc2C1)Nc1cccc(F)c1 do in these assays?
HUVEC tox IL1B: inactive; NFkB transloc inh: inactive; IL1B NFkB pot: inactive; Cav3 T inh: inactive

Results for OC1(c2cccc(C(F)(F)F)c2)CCN(Cc2nnnn2CCc2ccccc2)CC1 ?
HUVEC tox IL1B: inactive; NFkB transloc inh: inactive; IL1B NFkB pot: inactive; Cav3 T inh: -5.6

Results for Cc1csc(SCC(=O)c2cc(C)n(Cc3cccs3)c2C)n1 ?
HUVEC tox IL1B: inactive; NFkB transloc inh: inactive; IL1B NFkB pot: inactive; Cav3 T inh: -4

What do the screens show for `COc1ccc(/C=C/C(=O)NCC(=O)N/N=C/c2cc(Br)ccc2OC)cc1`?
HUVEC tox IL1B: inactive; NFkB transloc inh: inactive; IL1B NFkB pot: inactive; Cav3 T inh: inactive

How did CC1CCc2c(sc3ncnc(N4CCN(S(=O)(=O)c5cccc6nonc56)CC4)c23)C1 (stereo not drawn) do in these assays?
HUVEC tox IL1B: inactive; NFkB transloc inh: inactive; IL1B NFkB pot: inactive

How did CN(Cc1ccccc1)C(NC(=O)c1ccccc1)C(Cl)(Cl)Cl (stereo not drawn) do in these assays?
HUVEC tox IL1B: inactive; NFkB transloc inh: inactive; IL1B NFkB pot: inactive; Cav3 T inh: -5.69

What do the screens show for `CCOC(=O)c1[nH]c2cc(OC)c(OC)cc2c1NC(=O)CN1CCN(c2ccc(OC)cc2)C(C)C1` (stereo not drawn)?
HUVEC tox IL1B: inactive; NFkB transloc inh: inactive; IL1B NFkB pot: inactive; Cav3 T inh: -5.4

What do the screens show for `CCOc1ccc(NC(=O)CSc2nnc(Cc3cccn3C)n2-c2ccc(F)cc2)cc1`?
Cav3 T inh: -7.43

What do the screens show for `CN(C)S(=O)(=O)c1ccc2c(c1)c(=O)c(C(=O)N1CCOCC1)cn2C`?
HUVEC tox IL1B: inactive; NFkB transloc inh: 66; IL1B NFkB pot: inactive; Cav3 T inh: inactive

How did Clc1ccc(OCCSCc2nc3ccccc3[nH]2)cc1 do in these assays?
HUVEC tox IL1B: inactive; NFkB transloc inh: inactive; IL1B NFkB pot: inactive; Cav3 T inh: -8.3

What do the screens show for `Cc1ccccc1C1CC(c2ccccc2OC(F)F)Nc2ncnn21` (stereo not drawn)?
Cav3 T inh: -4.1

Results for Cn1c(=O)[nH]c(=O)c2c1nc(Br)n2Cc1ccccc1Cl ?
HUVEC tox IL1B: inactive; NFkB transloc inh: inactive; IL1B NFkB pot: inactive; Cav3 T inh: inactive

How did CN(C)/C=C(\C#N)C(=O)c1cccc(Oc2ccc(Br)cc2)c1 do in these assays?
Cav3 T inh: -4.24

Results for CCCNC(=O)NCCc1c(C)[nH]c2ccccc12 ?
HUVEC tox IL1B: inactive; NFkB transloc inh: inactive; IL1B NFkB pot: inactive; Cav3 T inh: inactive

What do the screens show for `COc1ccc(NC(=O)CSc2nnc(-c3cccs3)n2-c2ccccc2)cc1`?
HUVEC tox IL1B: inactive; NFkB transloc inh: inactive; IL1B NFkB pot: inactive; Cav3 T inh: inactive

What do the screens show for `CN1CCN(c2ccccc2NC(=O)C(Cc2ccccc2)n2cccc2)CC1` (stereo not drawn)?
HUVEC tox IL1B: inactive; NFkB transloc inh: inactive; IL1B NFkB pot: inactive; Cav3 T inh: inactive

What do the screens show for `CC1CCCC(C)N1C(=O)CSc1nnc(COc2ccccc2)n1-c1ccccc1` (stereo not drawn)?
HUVEC tox IL1B: inactive; NFkB transloc inh: inactive; IL1B NFkB pot: inactive; Cav3 T inh: -3.5

What do the screens show for `COc1ccc(-n2c(Cc3ccccc3)nnc2SCC(=O)N2CCCc3ccccc32)cc1`?
HUVEC tox IL1B: inactive; NFkB transloc inh: inactive; IL1B NFkB pot: inactive; Cav3 T inh: -8.49

How did O=C(c1ccc(Cl)cc1)c1cnc2ccccn12 do in these assays?
Cav3 T inh: inactive

How did CC1(C(=O)NC2CCCC2)CCC(=O)N1Cc1ccccc1Cl (stereo not drawn) do in these assays?
Cav3 T inh: inactive

Results for O=C1c2cccnc2C(=O)N1Cc1ccccc1 ?
Cav3 T inh: inactive

Results for COc1ccc(S(=O)(=O)Nc2cc(C)c(O)c(S(=O)(=O)c3ccccc3)c2)cc1 ?
Cav3 T inh: -5.1
